A selection: hits, their analogues and other compounds. The true share with any hit is near 6.2%.
MARV entry inh – qHTS for inhibitors of binding or entry into cells for Marburg Virus | Marburg virus pseudotyped entry inhibition, cell reporter | Potency, µM (titrated, usually from 37.8 µM), inactives show at the highest dose activity change, negative = inhibition, actives largely listed as inhibitors | actives 1.8% (n = 300,000) | AID 540276, 2011; calls by dose curve; tested in HEK293 cells; note: potency is the fitted concentration of half-maximal effect
HCMV antiviral – qHTS Assay for inhibitors of the human cytomegalovirus (HCMV); activity change, negative = inhibition, % at 57.5 µM; AID 1259415, 2018; actives 4.5% (n = 410,000); HFF cells, HCMV-luciferase reporter, 72 h; active compounds read low; in the data active = activity change below about -60%; inconclusive = no clear call, values can overlap the other calls; inactive = above about -39%
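After 16 h attachment at 37C, HFF cells received test compound and HCMV-luciferase (1 PFU/cell); reporter luminescence read 72 h later, data normalized against buffer-only and known inhibitor Salinomycin.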
FMDV inh – High Throughput Screening for Foot and Mouth Disease Virus Antivirals; actives 1.2% (n = 410,000); FMDV antiviral cell-based qHTS; Potency, µM (highest dose often 57.9 µM), for inactives: at the highest dose activity change, negative = inhibition, hits mostly inhibitors; AID 1159524, 2015; calls by dose curve; tested in HEK293T cells; note: read-out not given here; potency is the fitted concentration of half-maximal effect; nearly all actives have a fitted effect of over 45% in size
LASV entry inh – qHTS for Inhibitors of binding or entry into cells for Lassa Virus. Lassa virus pseudotype entry inhibition, cell reporter. Potency, µM (highest dose often 37.9 µM), without a hit: at the highest dose activity change, negative = inhibition, most hits filed as inhibitors. actives 1.2% (n = 300,000). AID 540256, 2011; calls by dose curve; tested in HEK293 cells; note: potency is the fitted concentration of half-maximal effect; nearly all actives have a fitted effect of over 50% in size
Numbers without * were called inactive; ? = inconclusive; . = no result given; ! = a repeat was not active; [ ] = another dose, or the depositor's remark. % is set by controls: 0 for no effect and ±100 for the full control effect.

SMILES	MARV entry inh	HCMV antiviral	FMDV inh	LASV entry inh
CCOC(=O)c1c(NC(=O)/C=C/C(=O)O)sc(C)c1-c1ccc(C)c(C)c1	?	-27	32µM*	?
CCOC(=O)C1C(c2cccc(Cl)c2Cl)NC(=O)NC1(O)C(F)(F)F (stereo unspecified)	?	6	-8%	1%
CC(C(Sc1ccccc1N)c1ccccc1)[N+](=O)[O-] (stereo unspecified)	.	-67*	?	.
O=C(c1cccc(F)c1)N(Cc1cc2cc3c(cc2nc1N1CCOCC1)CCC3)CC1CCCO1 (stereo unspecified)	.	.	-14%	.
CSC1(SC2=NCCN2)SC2(NCCN2)S1	10µM*	?	-10%	10%
COc1ccc2[nH]c(C)c(CCNC(=S)Nc3cccc(C)c3)c2c1	?	?	7%	?
O=C(NCc1ccc(F)cc1)c1ccc(CSc2nc3ccncc3n2Cc2ccc(F)cc2)cc1	?	-38	-21%	.
COc1ccc(Nc2c(-c3ccc(Cl)cc3)nc3cnccn23)cc1OC	?	30	-14%	?
CN1CCN(C2=Nc3cc(Cl)ccc3Nc3ccccc32)CC1	13µM*!	?	-19%	-14%
COc1ccc(C=NNC(=S)NN=Cc2ccc(OC)c(OC)c2)cc1OC	?	-102*	18%	?
Fc1cccc(-n2ncc(-c3nnnn3-c3ccccc3)c2C(F)(F)F)c1	-2%	-24	-20%	?
Cc1ccc(CSc2nnc3nc(C)cc(C)n23)cc1	?	-84*	-4%	20%
O=C(CCCCCN1C(=O)c2cccc3cccc(c23)C1=O)NO	.	.	-5%	.
CS(=O)(=O)c1ncc(Cl)c(C(=O)N(Cc2ccc(Cl)cc2)Cc2ccco2)n1	?	-107*	?	?
CCCOc1nc2c(c(=O)n(C)c(=O)n2C)n1Cc1cccc2ccccc12	?	-91*	.	-19%
COc1ccc(C(O)c2ncc(-c3ccccc3)[nH]2)cc1F (stereo unspecified)	.	-101*	38%	.
CCCCC(O)(CCCC)C(=O)N/N=C(\C)c1ccc(Cl)cc1	11µM*	-8	-23%	-44%[46.1 µM]
COCCCn1c(=N)c(C(=O)NCc2cccnc2)cc2c(=O)n3cccc(C)c3nc21	7%[46.1 µM]	-10	-12%	11%[46.1 µM]
c1ccc(C2[C@H]3CN(Cc4cccnc4)[C@H](c4ccccc4)C34CC2(c2ccccc2)C4)cc1 (stereo partly specified)	.	-6	?	.
CCn1c(CSc2nnc(-c3ccc4c(c3)OCO4)o2)nc2cc(S(=O)(=O)N(C)C)ccc21	-21%	-82*	?	-8%
CN(Cc1ccco1)c1nc(-c2cccnc2)nc2ccccc12	.	.	-7%	.
Cn1ccnc1SCc1cn2cc(Br)ccc2n1	6.3µM*	-17	-26%	?
Cc1occc1C(=O)N/N=C/c1ccc(-c2ccccc2)cc1	?	61	-2%	7.9µM*
COC(=O)c1ccc(NC(=O)COc2cccc3c2OC(C)(C)C3)cc1	-18%	-4	-28%	-9%[46.1 µM]
c1ccc(-c2noc(-c3ccc4c(c3)OCO4)n2)cc1	?	0	14µM*	?
SMILES	MARV entry inh	HCMV antiviral	FMDV inh	LASV entry inh
CCN(CC)c1nc(C)c(C(C)=O)cc1C#N	3%	-23	-21%	3%
CN(C(=O)COC(=O)c1ccccc1SCC(=O)N1CCCC1)c1ccccc1	?	-7	-18%	-8%
O=C(COC(=O)CCc1ccc(S(=O)(=O)N2CCOCC2)cc1)Nc1ccc(Cl)cn1	0.79µM*!	26	-19%	-2%
CCN(CC)NC(=O)Nc1ccccc1	6%[46.1 µM]	6	-7%	-15%[46.1 µM]
COc1cccc(OCc2cc(C(=O)N(C)Cc3nc(C)cs3)no2)c1	-16%	59	72%	?
COc1ccc(NC(=O)COc2ccccc2Cl)cc1S(=O)(=O)N1CCCCC1	?	?	-6%	?
CCOc1ccc(CCNC(=O)c2ccc(OCc3c(C)noc3C)cc2)cc1OCC	?	-97*	?	?
COCCN(Cc1cc2cc(C)ccc2[nH]c1=O)S(=O)(=O)c1ccc(Cl)cc1	.	-92*	-15%	.
CCN1C(=O)[C@@H]2[C@H]3[C@H](O)[C@H](O)CC(=NOCC[C@@H]4C=C[C@H](OC(C)=O)[C@@H](COC(C)=O)O4)[C@@H]3CC[C@H]2C1=O	-15%[14.2 µM]	.	.	.
Cc1ccc(C(=O)Nc2sc(C)c(-c3ccccc3)c2C(N)=O)cc1[N+](=O)[O-]	?	?	1.8µM*	?
Fc1ccc(Nc2nc(-c3ccncc3)cs2)cc1	-61%	71	11%	12%
O=C(Nc1nc2n(n1)C(c1ccc(Cl)cc1)C=C(c1ccccc1)N2)c1ccco1 (stereo unspecified)	4%[46.1 µM]	?	-18%	1%[46.1 µM]
